FEN1 inhibitor = inhibitors of human flap endonuclease 1; Potency, µM (series often up to 114 µM), for inactives: at the top dose activity change, negative = inhibition, actives largely listed as inhibitors; P39748; Recombinant FEN1 flap cleavage, fluorescence, 15 min; AID 588795; 0.35% of 390,000 active; further: potency means the concentration at half of the fitted maximal effect; on the % scale 0 is the no-effect control and ±100 the full control effect; nearly all actives have a fitted effect of over 65% in size
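Recombinant FEN1 (10 nM) was preincubated with pin-transferred compounds for 15 min at room temperature, then flap DNA substrate (50 nM final) was added. Plates were read at 0 and 15 min, and normalized concentration–response data were fitted to a four-parameter Hill equation.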
Pol beta inh = DNA polymerase beta (human) inhibition; Potency, µM (doses to about 114 µM), for inactives: at the top dose activity change, negative = inhibition, most hits filed as inhibitors; Pol beta primer extension/strand displacement, fluorescence kinetic; P06746; 1.3% of 340,000 active; further: potency means the concentration at half of the fitted maximal effect; on the % scale 0 is the no-effect control and ±100 the full control effect
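Enzyme-only controls used 10 nM Pol beta; buffer lacking enzyme served as negative control. Compound preincubated 15 min, then 50 nM substrate added; 0 and 10 min reads at room temperature.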
PI5P4Ka inh = blocks human PI5P4K alpha kinase activity. P48426. 1.2% of 330,000 active. AID 652105. PI5P4Kalpha enzyme, ADP-Glo luminescence, 60 min; hits give low values. max response, %; active means max response of -50% or lower; inconclusive means between -30% and -50%; inactive means -30% or higher; further: value at the top dose of about 77 µM; on the % scale 0 is the no-effect control and ±100 the full control effect
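Luminescence from ADP-Glo served as readout of PI5P4Kalpha activity in a qHTS format. Reaction: enzyme, substrate, compound, ATP at 5 microM final, 60 min at RT.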
Pol kappa inh = DNA polymerase kappa (human) inhibition; Potency, µM (doses to about 107 µM), without a hit: at the highest dose activity, negative = inhibition, hits mostly inhibitors; 0.53% of 400,000 active; AID 588579; purified Pol kappa, fluorescent DNA synthesis assay, 10 min; further: potency means the concentration at half of the fitted maximal effect; on the % scale 0 is the no-effect control and ±100 the full control effect
Target sequence (Q9UBT6 whole entry, looked up): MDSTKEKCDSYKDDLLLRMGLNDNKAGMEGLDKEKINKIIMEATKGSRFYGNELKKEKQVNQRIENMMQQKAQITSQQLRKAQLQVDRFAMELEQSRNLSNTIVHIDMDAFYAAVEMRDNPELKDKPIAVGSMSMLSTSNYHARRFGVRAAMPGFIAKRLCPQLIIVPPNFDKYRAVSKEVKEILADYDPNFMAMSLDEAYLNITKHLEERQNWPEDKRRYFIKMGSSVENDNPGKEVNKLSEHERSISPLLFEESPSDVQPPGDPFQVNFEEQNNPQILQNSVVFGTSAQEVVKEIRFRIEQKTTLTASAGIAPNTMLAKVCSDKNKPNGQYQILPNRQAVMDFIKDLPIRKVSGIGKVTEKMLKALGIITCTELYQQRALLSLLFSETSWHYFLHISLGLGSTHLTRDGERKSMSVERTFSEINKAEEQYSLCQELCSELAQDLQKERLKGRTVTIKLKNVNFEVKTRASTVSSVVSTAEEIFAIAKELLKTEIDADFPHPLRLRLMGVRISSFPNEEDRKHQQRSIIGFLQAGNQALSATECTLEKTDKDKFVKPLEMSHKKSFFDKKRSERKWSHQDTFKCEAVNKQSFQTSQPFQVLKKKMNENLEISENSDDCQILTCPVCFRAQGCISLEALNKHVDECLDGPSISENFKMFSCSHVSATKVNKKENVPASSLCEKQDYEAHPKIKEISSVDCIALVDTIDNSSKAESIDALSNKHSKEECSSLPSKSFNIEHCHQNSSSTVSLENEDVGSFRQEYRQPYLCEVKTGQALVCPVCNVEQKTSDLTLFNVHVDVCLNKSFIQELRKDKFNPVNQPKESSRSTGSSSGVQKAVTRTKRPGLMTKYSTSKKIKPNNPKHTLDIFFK
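Kinetic fluorescence readout at 0 and 10 min followed reaction start with substrate at 50 nM final. Beforehand, enzyme (10 nM Pol kappa) stood 15 min with compound at room temperature; buffer-only wells were negative controls.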
Pol iota inh = DNA polymerase iota (human) inhibition; Q9UNA4; Pol iota fluorescent replication assay, 10 min; Potency, µM (highest dose often 115 µM), for the others: at the highest dose activity, negative = inhibition, actives largely listed as inhibitors; 1% of 390,000 active; AID 588590; further: potency means the concentration at half of the fitted maximal effect
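Pol iota at 10 nM preincubated 15 min with compounds at room temperature; reaction started with fluorescent substrate, 50 nM final. Fluorescence read kinetically at 0 and 10 min; buffer-only wells as negative control.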
POLH inh = inhibitors of human DNA polymerase eta; recombinant Pol eta, fluorescent DNA replication assay; Potency, µM (highest dose often 114 µM), for the others: at the highest dose activity change, negative = inhibition, usual class: inhibitors; Q9Y253; 1.2% of 390,000 active; further: potency means the concentration at half of the fitted maximal effect; on the % scale 0 is the no-effect control and ±100 the full control effect
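Fluorescent replication assay: 50 nM final substrate added after a 15 min room-temperature compound preincubation with 10 nM enzyme. Signal taken at 0 min and again at 10 min.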
The depositor's hits bear a star; ? = inconclusive; . = not tested or not shown; [ ] = remark or other dose. The list is not random: actives were taken first. Their share in the collection is about 2.8%. Unless noted, the call rests on the fitted dose curve; in most records, active means well fitted curve in the direction sought with a large enough effect; inconclusive means small, poorly fitted or top-dose-only effect, or another doubt; inactive means no such curve, though single readings can be large; an effect the other way counts as inactive or inconclusive.

SMILES	FEN1 inhibitor	Pol beta inh	PI5P4Ka inh	Pol kappa inh	Pol iota inh	POLH inh
O=C1NC(=S)SC1=Cc1ccccc1C(=O)O	.	.	-77.6*	.	.	.
O=[N+]([O-])c1ccc(NCCCNS(=O)(=O)c2ccccc2)c(Cl)c1	3.6%	-19.6%	13.7	-2.8%	-1.8%	-18.1%
O=C(CCCCn1c(=O)c2ccccc2n(Cc2ccc(F)cc2Cl)c1=O)NCCc1ccc(Cl)cc1	0.6%	4.9%	.	9.7%	27.3%	-9.5%
CC1(NC(=O)/C=C/c2nc3ccccc3s2)CCS(=O)(=O)C1 (centres undefined)	1.6%	.	-55.9*	79.4µM*	39.8µM*	50.1µM*
CCc1cccc2c1NC(=O)[C@]21[C@@H]2C(=O)N(Cc3ccccc3)C(=O)[C@@H]2[C@@H]2CCCN21	-18.8%	?	-51.5*	-18.2%	?	22.4µM*
Cc1cc(CCC(=O)O)c(C)cc1CCC(=O)O	0.2%	-7.4%	-21.4	7.0%	-6.7%	-6.8%
Nc1cc(C(=O)O)ccc1N1CCCCC1	-9.5%	?	-9.3	79.4µM*	?	10µM*
O=C1CCC(C(=O)N2CCCCO2)CN1Cc1cccc(F)c1 (centres undefined)	-0.4%	10.2%	6.1	0.9%	9.3%	-6.4%
O=C(N=Nc1c(O)[nH]c2ccc([N+](=O)[O-])cc12)c1ccccc1[N+](=O)[O-]	-11.8%	-5.4%	-19.1	-8.9%	17.2%	-7.3%
CCc1cccc2c(C(=O)COC(=O)c3cccc(S(=O)(=O)N(C)C4CCCCC4)c3)c[nH]c12	-4.6%	-1.1%	-68.5*	-2.0%	6.8%	-22.5%
Cc1ccc(F)cc1-c1ccc(C(=O)N=C(N)N)o1	.	.	.	15.0%[60.1 µM]	.	.
CCc1ccccc1NC(=O)CN(Cc1ccccc1)S(=O)(=O)c1ccc2nc(C)sc2c1	3.7%	16.7%	.	22.3%	3.8%	8.1%
COc1ccccc1-c1cc(C(=O)N/N=C/c2ccc(C)o2)c2ccccc2n1	-18.6%	?	-10.0	-4.2%	-3.1%	-9.5%
COc1cccc(Cn2cnc3c(cnn3C(C)(C)C)c2=O)c1	1.3%	.	.	-9.3%	-18.3%	.
CCC1CC=CC2C1C(=O)N(Cc1ccccc1)C2c1ccoc1 (centres undefined)	-0.6%	.	.	-33.1%	?	.
Cc1ccc(C(=O)N/N=C/c2ccoc2)cc1C	8.7%	25.1µM*	?	2.7%	3.0%	?
O=C(CCN1C(=O)/C(=C/c2cccs2)SC1=S)Nc1ccc(O)cc1	-1.1%	20.5%	-6.0	0.7%	-5.8%	-18.1%
COC(=O)c1ccccc1NC(=O)c1cnn2c1NC(=C1CC1)C=C2C(F)F	-24.7%	.	.	3.4%	18.1%	.
CCOC(=O)c1ccccc1NC(=O)N1CCN2CCCCC2C1 (centres undefined)	-10.5%	35.7%	.	1.6%	6.9%	-12.8%
N#CC1=C2SCN(C3CCCCC3)CN2C(=O)CC1c1ccc(Br)cc1 (centres undefined)	?	?	.	-29.4%	20µM*	?
COc1ccc(-c2ccc(Nc3ccc(C(=O)N4CCOCC4)cc3)nn2)cc1OC	-5.8%	28.2µM*	-1.4	-42.2%	?	-9.9%
O=C(CN1CCOCC1)N/N=C/c1ccc(-c2ccc(C(=O)O)cc2)o1	9.6%	?	-16.8	-28.9%	-0.3%	39.8µM*
CCOc1ccc(C(=O)c2ccc(O)c(O)c2O)cc1	.	.	.	3.55µM*	.	.
COc1ccc(C(=O)Nc2ccc(-c3n[nH]c(=S)o3)cc2)cc1	-22.6%	-15.4%	-55.1*	-8.3%	?	4.3%
CS(=O)(=O)N1CCN(/[N+]([O-])=N/Oc2ccc([N+](=O)[O-])cc2[N+](=O)[O-])CC1 (tested in a mixture with another compound)	-17.4%	.	.	-13.8%	?	.
SMILES	FEN1 inhibitor	Pol beta inh	PI5P4Ka inh	Pol kappa inh	Pol iota inh	POLH inh
CC1(C)OC(=O)C2(Cc3ccccc3N3CCCC32)C(=O)O1 (centres undefined)	9.5%	.	.	?	79.4µM*	.
CCC(=O)c1ccc(SC(=O)N(C)C)cc1O	1.5%	-10.4%	-8.3	-9.1%	-4.2%	-4.2%
CCc1ccccc1NC(=O)C(NS(=O)(=O)c1ccc2c(c1)CCC(=O)N2)c1ccccc1 (centres undefined)	1.2%	33.9%	.	0.5%	21.6%	-17.3%
COc1ccc(CNC(=O)COC(=O)CO/N=C(\C)c2ccc3c(c2)OCO3)cc1	-5.5%	.	-0.5	-8.7%	21.9%	-5.4%
CC(NC(=O)Nc1ccc(O)cc1)(C(F)(F)F)C(F)(F)F	-10.1%	-0.5%	17.9	-20.6%	11.2µM*	-8.1%
C#CCOCCOCCOCCNc1nc(N2CCN(C(=O)CCCCCCCCCCNC(=O)Cn3cc(C[C@@H](C)O)nn3)CC2)nc(N2CCN(C(=O)CCCCCCCCCCNC(=O)[C@H](CCCCN)n3cc(C[C@@H](C)CC)nn3)CC2)n1	50.1µM*	.	?	-1.8%	?	?
COc1ccc(C(=O)c2cn(Cc3ccc(F)cc3)c3c(F)cc(F)cc3c2=O)cc1	89.1µM*	7.4%	.	-0.8%	?	-17.8%
Cc1cccc(/C=C\c2nc3ccccc3c(=O)[nH]2)c1	3.8%	2.7%	6.3	3.3%	1.8%	-11.5%
NC(=O)c1cc[n+](CC2=C(C(=O)O)N3C(=O)[C@@H](NC(=O)C(c4ccccc4)S(=O)(=O)[O-])[C@H]3SC2)cc1 (some centres undefined)	2.24µM*	-20.7%	-96.6*	1µM*	0.794µM*	-99.6%
Cc1ccc(NC(=O)C2CCCN(S(=O)(=O)c3ccc4c(c3)CCCC(=O)N4)C2)cc1N(C)C (centres undefined)	10.1%	-1.0%	.	-7.4%	24.2%	-17.2%
COc1ccc(Br)cc1/C=N/n1c(-c2ccccc2)n[nH]c1=S	-5.5%	0.2%	-8.9	-8.6%	4.8%	-1.4%
O=C1c2ccccc2C(=O)c2c(NCCCN(CCO)CCO)cccc21	20µM*	44.7µM*	0.3	-18.4%	?	?
O=C(CCN1C(=O)/C(=C/c2cccs2)SC1=S)Nc1ccc(C(=O)O)c(O)c1	-0.6%	?	-58.0*	-2.7%	17.9%	39.8µM*
O=C1S/C(=C\c2ccc(O)c([N+](=O)[O-])c2)C(=O)N1Cc1cccc([N+](=O)[O-])c1	?	31.6µM*	-77.6*	?	?	?
CCOc1ccc(C(=O)NC(=S)Nc2cc(C)ccn2)cc1[N+](=O)[O-]	-9.5%	31.6µM*	-4.3	-4.0%	?	-7.4%
Cc1ccccc1C(=O)N1CCN(S(=O)(=O)c2ccccc2)CC1	0.2%	48.7%	-4.4	-3.5%	6.0%	-6.1%
CC(=O)c1ccc(NC(=O)CSc2ccc(-c3sc(C)nc3C)nn2)cc1	-7.3%	20µM*	-9.5	-17.9%	?	-7.1%
O=C(O)CCCCCNS(=O)(=O)c1ccc2c3c(cccc13)C(=O)N2	-1.1%	15.8µM*	-12.7	?	?	?
NC(=S)N/N=C/c1coc2c(ccc3ccccc32)c1=O	4.4%	-28.2%	-14.8	-7.4%	?	?
O=C(COc1cccc(F)c1)Nc1nc(-c2cccnc2)cs1	10.9%	.	-5.6	-20.1%	29.1%	2.7%
O=C(CSc1ccc(Br)c2cccc(Cl)c12)Nc1ccc(S(=O)(=O)Nc2nccs2)cc1	-30.6%	50.1µM*	?	?	?	44.7µM*

Screening results: PubChem BioAssay, National Center for Advancing Translational Sciences (NCATS)
